Molecular target: Metabotropic glutamate receptor 3 (Rattus norvegicus) (UniProt P31422)
Experiment: PubChem AID 623888
Conditions: HEK/GIRK rat mGlu3, thallium flux fluorescence, Schild, at 10 µM; % glutamate max: glutamate max response with compound, stronger effect = lower value; glutamate EC50 fold shift: stronger effect = higher value

Sequence of Metabotropic glutamate receptor 3 (Rattus norvegicus) (P31422 whole entry, looked up): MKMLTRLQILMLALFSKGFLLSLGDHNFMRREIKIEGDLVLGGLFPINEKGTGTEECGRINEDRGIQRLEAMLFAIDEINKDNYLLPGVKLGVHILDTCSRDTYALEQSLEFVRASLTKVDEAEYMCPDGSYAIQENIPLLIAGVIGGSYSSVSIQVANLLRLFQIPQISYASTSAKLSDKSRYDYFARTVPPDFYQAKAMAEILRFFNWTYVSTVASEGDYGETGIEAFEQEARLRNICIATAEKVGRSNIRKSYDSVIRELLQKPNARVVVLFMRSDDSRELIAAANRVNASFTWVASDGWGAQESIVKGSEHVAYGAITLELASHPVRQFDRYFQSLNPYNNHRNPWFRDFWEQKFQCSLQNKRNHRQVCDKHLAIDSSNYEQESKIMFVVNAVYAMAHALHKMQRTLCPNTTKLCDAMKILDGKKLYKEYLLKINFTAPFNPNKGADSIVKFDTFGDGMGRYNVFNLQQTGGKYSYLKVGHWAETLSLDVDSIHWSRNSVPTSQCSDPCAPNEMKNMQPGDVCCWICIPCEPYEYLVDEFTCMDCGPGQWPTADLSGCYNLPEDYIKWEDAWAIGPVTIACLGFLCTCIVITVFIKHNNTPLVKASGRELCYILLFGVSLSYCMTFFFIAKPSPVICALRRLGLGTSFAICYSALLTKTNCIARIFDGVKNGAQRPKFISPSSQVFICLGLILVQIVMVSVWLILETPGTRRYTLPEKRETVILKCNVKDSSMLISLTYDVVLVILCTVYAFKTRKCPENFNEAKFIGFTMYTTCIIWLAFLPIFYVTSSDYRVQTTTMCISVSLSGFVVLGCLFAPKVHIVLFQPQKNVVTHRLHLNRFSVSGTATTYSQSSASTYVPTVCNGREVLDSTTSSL

SMILES: COc1ccc(C#Cc2ccc(C(=O)N3CCC[C@@H](CO)C3)cc2)cc1
- % glutamate max: 24.5%
- glutamate EC50 fold shift: 8.96

Reference: PubChem BioAssay AID623888 (Vanderbilt Specialized Chemistry Center, 2012)
